The list is not random: actives were taken first. Their share in the collection is about 10%.
Luciferase inh = Firefly luciferase inhibition profiling of diverse chemical library using quantitative high-throughput screening; Potency, µM (highest dose often 115 µM), usual class: inhibitors; purified P. pyralis luciferase, luminescence, biochemical; hit rate 2.5% among 76,000; Luciferin 4-monooxygenase (Photinus pyralis), P08659; also: nearly all actives have a fitted effect of over 65% in size
Target sequence (P08659 whole entry, looked up): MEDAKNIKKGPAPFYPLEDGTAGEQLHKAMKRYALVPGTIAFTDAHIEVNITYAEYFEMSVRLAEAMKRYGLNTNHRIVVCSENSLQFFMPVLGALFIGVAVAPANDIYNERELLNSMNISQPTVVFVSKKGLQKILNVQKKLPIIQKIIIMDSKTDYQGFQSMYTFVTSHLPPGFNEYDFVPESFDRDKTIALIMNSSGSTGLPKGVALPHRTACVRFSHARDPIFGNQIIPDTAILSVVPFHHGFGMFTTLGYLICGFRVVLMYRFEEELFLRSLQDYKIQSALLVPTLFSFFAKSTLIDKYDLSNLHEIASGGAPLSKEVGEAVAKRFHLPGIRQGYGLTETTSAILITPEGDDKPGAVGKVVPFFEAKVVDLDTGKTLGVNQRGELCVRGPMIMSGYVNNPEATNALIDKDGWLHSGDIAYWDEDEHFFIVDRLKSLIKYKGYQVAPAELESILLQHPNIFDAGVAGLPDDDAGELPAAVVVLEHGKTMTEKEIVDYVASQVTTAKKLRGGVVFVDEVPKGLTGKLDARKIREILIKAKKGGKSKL
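Biochemical qHTS: compound (6-point titration) added to 10uM D-luciferin plus 10uM ATP in Tris acetate pH 7.5 buffer with Mg, Tween-20 and BSA, then purified enzyme at 10nM; light output imaged.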
NIH3T3 tox = Cytotoxic Profiling in NIH 3T3 Cell Line of Diverse Libraries Using Quantitative High-Throughput Screening; Potency, µM (top dose mostly 96.7 µM), usual class: inhibitors; NIH 3T3 viability, CellTiter-Glo ATP luminescence, 48-72 h; hit rate 4.3% among 94,000; also: nearly all actives have a fitted effect of over 55% in size
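Luminescent ATP readout (CellTiter-Glo, 10 min RT) after 48 or 72 hr compound exposure of NIH 3T3 cells seeded at 400 cells/well in 1536-well format; quantitative HTS.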
GPT2 inhibitor = Primary qHTS assay for inhibitors of Glutamate pyruvate transaminase 2 (GPT2); Recombinant GPT2, coupled pyruvate oxidase/HRP Amplex Red fluorescence; Potency, µM (highest dose often 57.7 µM), actives largely listed as inhibitors; hit rate 0.25% among 100,000; AID 1671188, 2021; also: nearly all actives have a fitted effect of over 60% in size
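Inhibition is scored from Amplex Red fluorescence generated when pyruvate oxidase and HRP act on pyruvate released by GPT2. Reactions contain 10ng/uL enzyme, 250uM a-KG and 2mM L-alanine and run 30 min at room temperature.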
HEK293 tox = Cytotoxic Profiling in HEK 293 Cell Line of Diverse Libraries Using Quantitative High-Throughput Screening. Potency, µM (top dose mostly 115 µM), usual class: inhibitors. HEK 293 viability, ATP luminescence (CellTiter-Glo), 48-72 h. hit rate 6.6% among 94,000; also: nearly all actives have a fitted effect of over 60% in size
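CellTiter-Glo luminescence (cellular ATP) was read after 48 or 72 hr of compound exposure at 37 degree Celsius. Cells were HEK 293 plated at 250 cells/well.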
hNpr1 antagonist = Natriuretic polypeptide receptor (hNpr1) antagonism - Primary qHTS; Atrial natriuretic peptide receptor 1 (Homo sapiens), P16066; HEK293 hNpr1 GloSensor cGMP, ANP-stimulated luminescence; Potency, µM (top dose mostly 46.3 µM), actives largely listed as inhibitors; hit rate 1.6% among 76,000; AID 1347048, 2019; calls by dose curve; also: nearly all actives have a fitted effect of over 60% in size
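Compound pre-incubated 30 min at room temperature on GloSensor-loaded HEK293 cells stably carrying hNpr1 and the pGS-40F cGMP biosensor. Stimulation uses hNppA at 0.1 nM final; luminescence is taken at baseline and 20 min post-agonist.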
Each line names hits and unclear results; the compound was inactive in the other large screens. Unless noted, calls follow the shape of the dose curve; as a rule, active = well fitted curve in the direction sought with a large enough effect; inconclusive = small, poorly fitted or top-dose-only effect, or another doubt; inactive = no such curve, though single readings can be large; an effect the other way counts as inactive or inconclusive.

CCCc1nc(C2CC(=O)N(C3CCCCC3)C2)no1 (centres undefined)	none
Cc1ccc(Nc2ccnc(N3CCN(C(=O)c4ccc(C)cc4)CC3)n2)cc1	NIH3T3 tox inconclusive, HEK293 tox inconclusive (no result: Luciferase inh, hNpr1 antagonist)
CC(C)N(CC1CC1)C(=O)CC1COc2ccc(C(=O)N(C)C)cc2N1C (centres undefined)	none
COc1ccccc1-c1cccc(C(=O)N2CCN(C(=O)Nc3ccc(Cl)cc3)CC2)c1	NIH3T3 tox inconclusive, HEK293 tox inconclusive (no result: Luciferase inh, hNpr1 antagonist)
Cc1ccc(-c2cn[nH]c2C2CCCN(C(=O)c3cnc(C)s3)C2)cc1 (centres undefined)	NIH3T3 tox inconclusive, HEK293 tox inconclusive
O=C(Cc1ccc(F)cc1)N1CCCN(CCc2ccccc2)c2ccccc21	NIH3T3 tox 35.5µM, HEK293 tox inconclusive (no result: Luciferase inh, hNpr1 antagonist)
COc1ccccc1-c1cnc(NCc2ccccc2)c2c1CCO2	NIH3T3 tox 25.1µM, GPT2 inhibitor inconclusive, HEK293 tox inconclusive
C[S+](=O)([O-])c1ccc(-c2nnc3ccc(C(=O)NCc4cccc(C(F)(F)F)c4)cn23)cc1	NIH3T3 tox inconclusive, HEK293 tox inconclusive (no result: Luciferase inh, hNpr1 antagonist)
COc1cccc(NC(=O)C2(C)CN(C)Cc3ccc(NCc4ccccc4)nc32)c1 (centres undefined)	NIH3T3 tox 40µM, HEK293 tox inconclusive
COc1cc(-c2cnc3n[nH]c(-c4ccccc4)c3n2)ccn1	NIH3T3 tox inconclusive, HEK293 tox inconclusive
O=C(Cc1cccc(Cl)c1)N1CCC2(CC1)CC(c1cccc(C(F)(F)F)c1)=NO2	NIH3T3 tox inconclusive, HEK293 tox 28.2µM (no result: Luciferase inh, GPT2 inhibitor, hNpr1 antagonist)
Cc1cc(C(=O)N(CCC(=O)NCc2ccccc2)CCC(C)C)c(C)o1	NIH3T3 tox inconclusive, HEK293 tox inconclusive, hNpr1 antagonist inconclusive
O=C(c1ccc2[nH]ccc2c1)N1CCN(C(=O)c2nnn3c2COC(c2ccccc2)C3)CC1 (centres undefined)	HEK293 tox 79.4µM
CN(C(=O)Cc1ccc(F)cc1)C1CCCc2ccccc21 (centres undefined)	HEK293 tox 100µM
CN(C)C1CCN(Cc2cc3cc4c(cc3nc2-c2ccc(Cl)cc2)OCO4)C1 (centres undefined)	Luciferase inh 28µM, NIH3T3 tox inconclusive, HEK293 tox inconclusive
COc1ncccc1CN1CCCn2nc(C)c(-c3ccccc3C(C)C)c21	NIH3T3 tox 45µM, HEK293 tox 50µM
COc1ccc(C(=O)N[C@H]2CO[C@H]3[C@@H]2OC[C@@H]3Nc2nccc(-c3cccc(F)c3)n2)cc1	HEK293 tox inconclusive
O=C(c1ccc(Cl)nc1)N1CCC(C(=O)N2CCC(c3nc4ncccc4[nH]3)CC2)CC1	none (no result: Luciferase inh, hNpr1 antagonist)
c1ccc(-c2nc3ncccc3[nH]2)nc1	NIH3T3 tox inconclusive, HEK293 tox inconclusive
OCC1(Cc2ccccc2)CCCN(Cc2cnn(-c3cccc(Cl)c3)c2)C1 (centres undefined)	NIH3T3 tox 79.4µM, HEK293 tox 79.4µM
N#Cc1ccc(CN2CCCC(c3nccn3Cc3ccccc3)C2)cc1 (centres undefined)	NIH3T3 tox inconclusive, HEK293 tox inconclusive
Cc1ccc(C)c(-c2cc3c(=O)n(CCNC(=O)c4ccc5ccccc5n4)ccn3n2)c1	NIH3T3 tox inconclusive, HEK293 tox 35.5µM
COc1ccc2[nH]c3c(c2c1)CCNC31CCN(C(=O)C2CC=CC2)CC1	HEK293 tox 45µM
O=C(C1CCN(c2cn[nH]c(=O)c2)C1)N1CCc2ccccc2C1 (centres undefined)	none
O=C(c1cn2cc(-c3ccc(F)cc3)sc2n1)N1CCOCC1	none (no result: Luciferase inh, hNpr1 antagonist)
Cc1noc(-c2ccc3c(c2)OCO3)c1C(=O)NCc1cc(F)cc(F)c1	NIH3T3 tox inconclusive, HEK293 tox 31.6µM
CS(=O)(=O)c1ccc(O[C@H]2COCCN(Cc3ccc(-c4ccccc4)cc3)C2)cc1	NIH3T3 tox inconclusive, HEK293 tox 25.1µM, hNpr1 antagonist inconclusive
Cc1cc(Cn2cc3c4c(cccc42)[C@H](CC(C)C)N[C@H](C(=O)NCc2nccs2)C3)no1	NIH3T3 tox inconclusive, HEK293 tox 22µM
CN(C)c1ccc(-c2noc([C@@H]3CCCN3CC3CCCCC3)n2)cn1	Luciferase inh 35µM, NIH3T3 tox 79µM, GPT2 inhibitor inconclusive, HEK293 tox inconclusive, hNpr1 antagonist inconclusive
